Assay [1] in a line: MultiTox-Fluor Cytotoxicity Assay - LYMP1-003 - Live Cells (AID 962).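 Further: cells exposed to compound for 16 hours at 37 °C.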 The essentials: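 qHTS, 1536-well; 2500 cells/well LYMP1-003; 5 hr 37 C settle; cpd 16 hr 37 C; MultiTox-Fluor reagent 60 min RT; live-cell protease fluor. 405/510; Hill-fit AC50; tetraoctylammonium bromide pos. ctrl.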
Assay [2] can be described thus: Cell Viability - LYMP1-003 - Assay at 24 hr (AID 963). The essentials:
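Cells seeded at 2500/well, 5 hr at 37 C; compounds added; 24 hr at 37 C; CellTiter-Glo added, 30 min room temperature; luminescence read. Decrease in ATP taken as cytotoxicity, AC50 from Hill modelling.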

The nature of assay [3]: Cell Viability - LYMP1-003 - Assay at 40 hr (AID 964). Further: nearly all actives have a fitted effect of over 60% in size. The essentials:
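Cells were seeded at 2500 per well and incubated 5 hr at 37 C. Compounds were added across a concentration series and left 40 hr at 37 C. CellTiter-Glo was added for 30 min at room temperature before luminescence reading.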

Assay [4] in a line: Cell Viability - LYMP2-003 (AID 965).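 Further: cells exposed to compounds for 24 h before reading; nearly all actives have a fitted effect of over 50% in size.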 In a few lines: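 Human lymphoblastoid cells (2500/well) were pre-incubated 5 hr at 37 C, then exposed to compounds over a concentration range for 24 hr at 37 C. Intracellular ATP was read by CellTiter-Glo luminescence; AC50 came from Hill-equation fits.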
The nature of assay [5]: Cell Viability - LYMP2-011 (AID 969). Further: nearly all actives have a fitted effect of over 60% in size. In a few lines: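 2500 cells/well, 5 hr 37 C; compound added, 24 hr 37 C; CellTiter-Glo 30 min RT; luminescence. qHTS concentration-response, Hill-equation AC50. Tetraoctylammonium bromide positive control.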
The nature of assay [6]: Cell Viability - LYMP2-017 (AID 972). Further: nearly all actives have a fitted effect of over 55% in size. The essentials:
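2500 cells/well, 5 h 37 C; cpd 24 h 37 C in complete medium; CellTiter-Glo, 30 min RT; luminescence (ATP). AC50 via Hill fit, qHTS.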

Assay [7] is described as follows: Cell Viability - LYMP2-019 (AID 973). Further: nearly all actives have a fitted effect of over 55% in size. In a few lines: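 Luminescent ATP read-out (CellTiter-Glo, 30 min room temperature) served as the viability measure after 24 hr treatment of lymphoblastoid cells at 37 C. Concentration-response data were fitted to the Hill equation for AC50.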
Assay [8] can be described thus: Cell Viability - LYMP2-021 (AID 974).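 Further: compound exposure lasts 24 hours at 37 °C; nearly all actives have a fitted effect of over 55% in size.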 In a few lines:
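Plate 2500 lymphoblastoid cells per well and incubate 5 hr at 37 C. Add compounds over a concentration range and incubate 24 hr at 37 C. Add CellTiter-Glo, wait 30 min at room temperature, read luminescence.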

The nature of assay [9]: Cell Viability - LYMP2-023 (AID 975). Further: nearly all actives have a fitted effect of over 55% in size. The essentials: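 2500 cells/well, 5 hr 37 C; cpd 24 hr 37 C; CellTiter-Glo, 30 min RT; luminescence. qHTS conc-response, Hill fit -> AC50. Pos ctrl tetraoctylammonium bromide.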
Assay [10] is described as follows: Cell Viability - LYMP2-025 (AID 976). In a few lines:
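Seed 2500 LYMP2-025 cells/well; 5 hr at 37 C; add compound; 24 hr at 37 C; add CellTiter-Glo; 30 min RT; read luminescence. AC50 from Hill-modelled concentration-response.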

Assay [11] is described as follows: Cell Viability - LYMP2-002 (AID 977).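 Further: compound exposure lasted 24 h at 37 °C.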 In a few lines:
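Human lymphoblastoid LYMP2-002 cells, 2500 per well, exposed to compounds for 24 h at 37 C in complete medium; viability read as intracellular ATP by CellTiter-Glo luminescence, AC50 from Hill fits.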

The nature of assay [12]: Cell Viability - LYMP2-008 (AID 980). Further: nearly all actives have a fitted effect of over 60% in size. The essentials:
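qHTS, human lymphoblastoid line, 2500 cells/well; 5 hr preincubation, 24 hr compound, 37 C. CellTiter-Glo ATP luminescence. AC50 via Hill equation. Tetraoctylammonium bromide positive control.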

Assay [13] in a line: Cell Viability - LYMP2-010 (AID 981). Further: nearly all actives have a fitted effect of over 55% in size. In a few lines: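 Luminescent ATP signal (CellTiter-Glo) served as the viability read-out. Cells of the human lymphoblastoid line were treated with compound over a concentration range for 24 hours at 37 C, and AC50 values came from Hill-equation modeling.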
Assay [14] is described as follows: Cell Viability - LYMP2-012 (AID 982).
Assay [15] is described as follows: Cell Viability - LYMP2-014 (AID 983). Further: nearly all actives have a fitted effect of over 50% in size. In a few lines: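 Luminescent ATP signal (CellTiter-Glo, 30 min at room temperature) serves as the viability read-out after 24 hr compound exposure at 37 C. Cells were seeded at 2500 per well and settled 5 hr beforehand.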
Assay [16] in a line: Cell Viability - LYMP2-016 (AID 984). Further: nearly all actives have a fitted effect of over 55% in size. The essentials: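 Human lymphoblastoid cells (LYMP2-016), 2500/well in complete medium, preincubated 5 hr at 37 C, then compound-treated 24 hr at 37 C. Intracellular ATP read by CellTiter-Glo luminescence after 30 min at room temperature; AC50 from Hill-equation concentration-response fits.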
Assay [17] is described as follows: Cell Viability - LYMP2-018 (AID 985). Further: nearly all actives have a fitted effect of over 50% in size. The essentials:
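Luminescent ATP signal (CellTiter-Glo, read after 30 min at room temperature) reports viable cells after 24 hr compound treatment at 37 C. Concentration-response data were fitted to the standard Hill equation for AC50.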

Assay [18] is described as follows: Cell Viability - LYMP2-020 (AID 986). Further: nearly all actives have a fitted effect of over 55% in size. In a few lines: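 Luminescent ATP signal (CellTiter-Glo, 30 min at room temperature) is the read-out after 24 h compound treatment of lymphoblastoid cells at 37 C. AC50 values come from Hill-equation fits across concentrations.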
Assay [19] can be described thus: Cell Viability - LYMP2-022 (AID 987). Further: nearly all actives have a fitted effect of over 55% in size. In a few lines: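 qHTS: human lymphoblastoid cells 2500/well; 5 hr 37 C; cpd added; 24 hr 37 C; CellTiter-Glo, 30 min RT; luminescence. AC50 via Hill fit; tetraoctylammonium bromide positive ctrl.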
A short description of assay [20]: Cell Viability - LYMP2-024 (AID 988). Further: nearly all actives have a fitted effect of over 60% in size. In a few lines: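 Steps: seed 2500 cells/well, 5 hr 37 C; add compound, 24 hr 37 C; add CellTiter-Glo, 30 min room temperature; read luminescence. AC50 derived by Hill modelling of concentration-dependent ATP loss.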

Inconclusive results are not listed. Calls of active or inactive are those of the source. The call rests on the fitted dose curve; in most records, active means well fitted curve in the direction sought with a large enough effect; inconclusive means small, poorly fitted or top-dose-only effect, or another doubt; inactive means no such curve, though single readings can be large; an effect the other way counts as inactive or inconclusive.
Potency means the concentration at half of the fitted maximal effect.

As to `CCCCCCCCCc1ccc(O)cc1`, the Potency entry in assay [1], in [2], in assay [3], in assay [4], in [5] and in assay [6] was “inactive” each time. The Potency entry in assay [7], in assay [8], in [9], in assay [10], in [11] and in assay [12] was “inactive” in each case. Also, the Potency entry in [13], in assay [14], in assay [15], in assay [16], in [17] and in assay [18] was “inactive” throughout. The Potency entry in assay [19] and in assay [20] was “inactive” each time.
`O=C1C(Cl)=C(Cl)C(=O)C(Cl)=C1Cl`: the Potency in assay [1] was 50.1 µM (active); in [2], 31.6 µM (active); in [3], 31.6 µM (active); in [4], 20 µM (active); in [5] it was 25.1 µM (active); in assay [6], 20 µM (active). Moreover, the Potency in assay [7] was 25.1 µM (active); in assay [8] it was 12.6 µM (active); in assay [9], 25.1 µM (active); in assay [10], 50.1 µM (active); in assay [11] it was 25.1 µM (active); in assay [12], 39.8 µM (active). Also, the Potency in assay [13] is 12.6 µM (active); in assay [14], 15.8 µM (active); in [15] it was 20 µM (active); in assay [16], 25.1 µM (active); in assay [17] it was 39.8 µM (active); in [18], 12.6 µM (active). The Potency in assay [19] is 15.8 µM (active); in assay [20] it was 10 µM (active).
